An excerpt weighted towards active compounds, which were near 9.4% of everything screened.
ELG1 genotox: induces genotoxicity in HEK293T cells with luciferase-tagged ELG1 | AID 504466 | HEK293T ELG1-luciferase reporter, luminescence, 16 h | Potency, µM (doses to about 46 µM), for the others: at the highest dose activity change, positive = activation, usual class: activators | 330,000 tested, 1.3% active; note: % of control where 0% means no effect; nearly all actives have a fitted effect of over 60% in size
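After overnight (16 hr) compound treatment at 37 °C, ELG1-luciferase HEK293T cells were lysed with ONE-Glo; luminescence quantified 30 min later at room temperature.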
FLuc counter: inhibits or activates purified firefly luciferase, miR-21 counter-screen. P08659. purified FLuc, Km substrates, luminescence inhibition. Potency, µM (top dose mostly 57.5 µM), inactives show top-dose activity change, negative = inhibition, most hits filed as inhibitors. 360,000 tested, 6.9% active. AID 588342;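 note: plate controls were vehicle for no effect and reference inhibitor for full effect; nearly all actives have a fitted effect of over 55% in size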
Target sequence (P08659 whole entry, looked up): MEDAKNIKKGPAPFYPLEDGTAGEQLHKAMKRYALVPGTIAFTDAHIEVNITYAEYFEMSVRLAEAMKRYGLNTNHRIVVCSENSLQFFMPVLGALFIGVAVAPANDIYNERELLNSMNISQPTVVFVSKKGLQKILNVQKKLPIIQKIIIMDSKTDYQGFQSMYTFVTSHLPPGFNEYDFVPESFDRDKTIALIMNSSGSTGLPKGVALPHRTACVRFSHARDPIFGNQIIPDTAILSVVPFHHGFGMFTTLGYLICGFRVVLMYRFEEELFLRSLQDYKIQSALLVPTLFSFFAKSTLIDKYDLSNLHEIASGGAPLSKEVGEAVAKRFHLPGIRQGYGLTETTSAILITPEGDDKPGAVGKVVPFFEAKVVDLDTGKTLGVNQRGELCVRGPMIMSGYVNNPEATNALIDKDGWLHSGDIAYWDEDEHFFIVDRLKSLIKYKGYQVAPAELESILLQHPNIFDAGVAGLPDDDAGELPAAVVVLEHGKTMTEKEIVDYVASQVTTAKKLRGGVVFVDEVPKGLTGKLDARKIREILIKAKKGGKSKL
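Purified P. pyralis luciferase (10nM final) with 10uM D-luciferin and 10uM ATP (Km levels) in 50mM Tris acetate pH 7.5, 10mM Mg acetate, 0.01% Tween-20, 0.05% BSA; qHTS 6-point titration, ~60 µM downward; luminescence read.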
Rab9 promoter act: activators of Rab9 promoter | Huh7 Rab9 promoter-luciferase reporter, luminescence, 24 h | Potency, µM (titrated, usually from 9.22 µM), for inactives: at the highest dose activation, negative = inhibition, usual class: activators | 320,000 tested, 2.8% active | AID 485297; note: % of control where 0% means no effect; nearly all actives have a fitted effect of over 60% in size
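Rab9 promoter-driven luciferase in stably transfected Huh7 cells; 1500 cells/well rested 2 h, exposed to compound in DMSO for 24 h at 37 °C, 5% CO2. Luminescence read 10 min after adding luciferase reagent at ambient temperature.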
SMN2 splice enh: enhancers of SMN2 splice variant expression; Potency, µM (series often up to 46.1 µM), without a hit: top-dose activity change, positive = activation, usual class: activators; HEK293 SMN2-luciferase splicing reporter, luminescence, 30-36 h; AID 1458; 210,000 tested, 2.8% active; note: % of control where 0% means no effect; nearly all actives have a fitted effect of over 55% in size
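HEK293 cells carry an SMN2 minigene-luciferase reporter in which exon 7 inclusion puts luciferase in frame. Cells were seeded at 2000 cells/well, attached for 10-12 hours, then exposed to compounds for 30-36 hours at 37C before ONE-Glo luminescence.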
ELG1 DNA repair: ELG1-dependent DNA repair inhibition | 330,000 tested, 2.3% active | AID 504467 | Potency, µM (doses to about 46.1 µM), for inactives: at the highest dose activity change, negative = inhibition, hits mostly inhibitors | HEK293T ELG1-luciferase reporter, luminescence, 16 h; DNA damage induced by 5-fluorouridine; note: % is set by controls: 0 for no effect and ±100 for the full control effect; nearly all actives have a fitted effect of over 55% in size
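Reporter activity after DNA damage by 5-fluorouridine is monitored. Compound-treated cells incubate 16 hr at 37 °C, then ONE-Glo is added for 30 min before luminescence reading.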
NPC1 prom act: activates the NPC1 promoter; Huh7 NPC1 promoter luciferase reporter, 24 h; Potency, µM (top dose mostly 9.22 µM), inactives show at the highest dose activation, actives largely listed as activators; 320,000 tested, 2.4% active; AID 485313; note: % of control where 0% means no effect; nearly all actives have a fitted effect of over 60% in size
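Huh7 reporter cells (NPC1 promoter driving luciferase) are dosed with compound for 24 h at 37 °C, 5% CO2; luciferase detection reagent is then added and luminescence measured after 10 min at ambient temperature.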
Starred values were filed as active, the others as inactive; ? = inconclusive; . = no result given; [ ] = dose if it differs, or a comment. Calls come from the whole dose curve; as a rule, active = well fitted curve in the direction sought with a large enough effect; inconclusive = small, poorly fitted or top-dose-only effect, or another doubt; inactive = no such curve, though single readings can be large; an effect the other way counts as inactive or inconclusive. Potency is the fitted concentration of half-maximal effect.

SMILES | ELG1 genotox | FLuc counter | Rab9 promoter act | SMN2 splice enh | ELG1 DNA repair | NPC1 prom act
O=C(NCC1CCCO1)c1cc(-c2ccc(Cl)cc2Cl)on1 (stereo not given) | ? | 3.38µM* | 2.82µM* | 25.1µM* | ? | 3.55µM*
CCOc1ccc(-n2nnnc2-c2nc3ccccc3s2)cc1 | 18.4µM* | 2.13µM* | 2.51µM* | -55.2% | ? | ?
Cc1occc1C(=O)Nc1ccc2c(c1)OCCO2 | ? | 8.49µM* | 1.26µM* | ? | ? | 3.16µM*
O=C(O)c1ccc(OCc2ccc(C(=O)O)o2)cc1 | 5.0% | -14.7% | 11.3% | . | ? | 3.5%
Cc1ccccc1-c1cc(-c2ccccc2O)on1 | ? | 1.9µM* | ? | 7.08µM* | ? | ?
COc1ccc(C(=O)NCC(c2ccco2)S(=O)(=O)c2cccs2)cc1 (stereo not given) | . | -7.1% | . | . | . | .
COc1cc(NC(=O)c2ccccc2Cl)ccc1NC(=O)c1ccco1 | ? | 10.7µM* | 2.82µM* | 22.4µM* | ? | 2.51µM*
COc1cc(-c2nc3nc[nH]n3c2Nc2ccc(C(C)C)cc2)ccc1O | . | ? | . | -3.0% | . | .
COc1ccc(CNc2ccc(C(=O)O)cc2)cc1 | 4.1% | 7.57µM* | 23.5% | 1.5% | ? | 24.6%
COC(=O)N1[C@H]2CC[C@@]3(C)C=C(C)O[C@]1(C)C3c1ccccc12 | . | . | . | 0.4% | . | .
Cc1ccc(-c2cc(C(=O)Nc3ccc(S(=O)(=O)Nc4ncccn4)cc3)[nH]n2)c(O)c1C | 2.9% | 4.78µM* | 2.4% | . | 25.3% | -1.8%
O=C(CSc1nnc(NC(=O)c2ccco2)s1)Nc1ccccc1Cl | 1.8% | ? | 4.2% | . | -3.8% | 2.3%
O=C(c1ccc2c(c1)OCO2)N1CCN(c2ccccc2)CC1 | -2.1% | -2.6% | 2.2% | -0.9% | -2.6% | 1.9%
C/C(=N/NC(=O)c1ccc(Br)o1)c1ccncc1 | 1.0% | ? | -1.9% | 6.3% | ? | 2.3%
NC(=O)c1c(/N=C/c2cccs2)sc2c1CCCC2 | 8.9% | 12µM* | ? | . | ? | 1.26µM*
COc1ccc(-n2cnc3cc(C(=O)NCCC4=CCCCC4)ccc32)cc1 | . | -2.6% | . | . | . | .
CCc1ccc(CNC(=O)C2CCCN(S(=O)(=O)c3ccc4c(ccn4C)c3)C2)cc1 (stereo not given) | . | -5.1% | . | . | . | .
CCOc1ccc(NS(=O)(=O)c2c(C)nc3sc(C)c(C)n3c2=O)cc1 | . | -2.5% | . | . | . | .
CCOC(=O)c1cccc(NC(=O)/C=C/c2ccc([N+](=O)[O-])cc2)c1 | 2.1% | 2.69µM* | 8.0% | -56.0% | ? | 3.0%
Cc1ccc(N2CCN(C(=O)c3nn(C)c4c3CSc3ccccc3-4)CC2C)cc1 (stereo not given) | . | 2.3% | . | . | . | .
O=C(N/N=C/c1ccc(Br)s1)c1ccco1 | ? | 21.3µM* | ? | . | ? | ?
CC1=C(C(=O)Nc2ccccc2)C(c2cccnc2)n2nc(SCc3ccccc3Cl)nc2N1 (stereo not given) | . | -1.0% | . | 1.4% | . | .
CCOC(=O)c1nnn(-c2nc(OC)nc(N3CCCCC3)n2)c1-c1ccccc1 | -7.9% | -0.6% | 0.1% | -32.3% | 18.4µM* | 2.1%
COc1ccc(OC)c(-c2csc(NC(=O)c3ccccc3F)n2)c1 | 8.3% | 15.1µM* | -2.8% | . | -6.2% | -0.1%
Cc1ccc(C)c(S(=O)(=O)c2nnn3c2nc(Nc2ccc(F)c(Cl)c2)c2sccc23)c1 | . | 4.8% | . | . | . | .
SMILES | ELG1 genotox | FLuc counter | Rab9 promoter act | SMN2 splice enh | ELG1 DNA repair | NPC1 prom act
COc1cccc(OCC(=O)NC2CC(=O)N(c3cccc(OC)c3)C2)c1 (stereo not given) | . | 0.3% | . | . | . | .
Cn1cc([N+](=O)[O-])c(C(=O)Nc2ccc3nc(-c4ccccc4)[nH]c3c2)n1 | ? | 4.78µM* | ? | 15.8µM* | ? | 3.16µM*
Cc1ccc(Cl)cc1N1CCN(C(=O)CSc2nnc3n2C(C)(C)Cc2ccccc2-3)CC1 | -15.0% | 6.8% | -30.3% | -128.0% | 11.6µM* | -22.0%
COC(CNC(=O)c1cn(C)c2ccc(S(=O)(=O)N(C)C3CCCCC3)cc2c1=O)OC | -9.8% | 3.5% | 9.2% | . | 5.17µM* | 0.4%
O=C1c2ccccc2C(=O)N1CCSc1ccccc1 | 11.6µM* | 4.26µM* | ? | ? | ? | 2.82µM*
C=C(C)COc1ccc(-c2[nH]ncc2-c2ccc(OC)c(OC)c2)c(O)c1 | -5.3% | -4.7% | -37.7% | -50.6% | 20.6µM* | -30.7%
C/C(=N/Nc1cc(-c2ccccc2)nc(-c2ccccc2)n1)c1ccc(O)cc1 | 0.0% | 10.7µM* | -2.8% | . | 0.6% | -5.3%
CNc1ncnc2c1ncn2[C@@H]1O[C@H](COP(=O)(O)O)[C@@H](O)[C@H]1O | . | . | . | -2.2% | . | .
Cc1ccc(CN(Cc2ccco2)C(=O)c2ccccc2Cl)o1 | . | 2.9% | . | 8.2% | . | .
COc1ccccc1N1CCN(C(=O)Cn2cnc3onc(-c4ccc(F)cc4)c3c2=O)CC1 | . | -9.3% | . | . | . | .
O=C(NC(O)C(=O)c1ccccc1)c1cccs1 (stereo not given) | -2.3% | ? | -6.4% | -0.2% | 17.5% | -1.4%
COc1ccc(/C=N/Nc2nc(-c3ccc(Cl)cc3)cc(C(F)(F)F)n2)cc1OC | -8.7% | ? | -0.4% | -57.6% | ? | -3.8%
O=C(OCCCCOC(=O)c1ccccc1)c1ccccc1 | -2.2% | -0.5% | -6.1% | . | 3.5% | -6.8%
C/C(=N\NC(=O)C1CC1)c1ccc(NC(=O)c2ccc(Br)o2)cc1 | ? | -3.7% | 12.1%[1.84 µM] | 22.3% | ? | ?
COc1ccc(NC(=O)c2ccc3c(c2)NC(=O)CS3)cc1S(=O)(=O)Nc1ccc(Br)cc1 | -22.6% | -19.2% | -22.4% | -13.9% | 11.6µM* | -30.8%
CCOC(=O)c1cc(-c2ccc(C#N)cc2)nc2c1c(C)nn2CCC#N | 5.4% | -0.6% | -0.1% | -12.5% | ? | 2.5%
COc1ccc(N2C(=O)C(Cl)=C(Nc3ccccc3O)C2=O)cc1 | 13.3% | ? | 5.5% | -30.2% | ? | 2.7%
Cc1nc(N2CCOCC2)c2c(C)c(C(=O)Nc3ccccc3C(F)(F)F)sc2n1 | -3.8% | 1.3% | 1.6% | -4.1% | 16.4µM* | -6.1%
CCCC(=O)N/N=C1\CS(=O)(=O)N(C)c2ccsc21 | 0.7% | -0.1% | 0.2% | -13.4% | 6.0% | 7.2%
CCOc1ccc(N(C)C(=O)CS(=O)(=O)c2cccc3nsnc23)cc1 | . | -2.2% | . | . | . | .
O=C(NCCC1=CCCCC1)c1cnccn1 | 14.6µM* | ? | 3.16µM* | 11.2µM* | ? | ?
CCCOC(=O)c1ccc(NC(=O)c2ccccc2OC)cc1 | 15.9% | ? | 14.0% | -18.1% | ? | 10.3%
COCc1nc2oc3ccccc3c(=O)c2cc1C(=O)OC | ? | 15.1µM* | 4.47µM* | . | ? | ?
COc1cc(/C=C(/C#N)c2nc(-c3cc4ccccc4oc3=O)cs2)cc([N+](=O)[O-])c1O | -0.7% | 12µM* | -1.0% | . | ? | -2.2%
CCC(=O)N(C)/C=C1\Sc2ccccc2C1=O | 3.9% | 10.7µM* | 8.7% | 3.9% | ? | -6.1%
CCn1ccc2cc(S(=O)(=O)N3CCCN(C(=O)Nc4ccccc4F)CC3)ccc21 | . | -10.7% | . | . | . | .

Bioassay records deposited in PubChem BioAssay by National Center for Advancing Translational Sciences (NCATS).
